Assay results: PubChem BioAssay AID2013 (Sanford-Burnham Center for Chemical Genomics, 2009)
In all, about 290,000 compounds went through this assay and about 370 (0.13%) were called active.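 How the source made its calls: active means spots per cell inhibited over 60%, with over 100 cells counted and total cytoplasm intensity under 500,000; inconclusive means wells with under 100 cells, flagged as likely toxic; inactive means the rest.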 What follows is part of a selection rich in actives, with near analogues and random picks from the rest. Potency and affinity values are given separately.

Target: G-protein coupled receptor 55 (Homo sapiens) (UniProt Q9Y2T6)
Test: GPR55 antagonists blocking LPI-driven arrestin recruitment, primary screen, imaging, U2OS, beta-arrestin-GFP, LPI agonist (AID 2013);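 further: U2OS cells stably carrying GPR55 and arrestin-GFP stimulated by 5 µM LPI near EC80; imaged beta-arrestin-GFP aggregate spots per cell after agonist stimulation; plate controls were LPI-stimulated DMSO wells for no effect and DMSO wells without LPI for full effect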
Conditions: U2OS GPR55 beta-arrestin-GFP translocation imaging, LPI antagonism; at 10 µM; hits give high values

Chain of G-protein coupled receptor 55 (Homo sapiens) (Q9Y2T6 whole entry, looked up): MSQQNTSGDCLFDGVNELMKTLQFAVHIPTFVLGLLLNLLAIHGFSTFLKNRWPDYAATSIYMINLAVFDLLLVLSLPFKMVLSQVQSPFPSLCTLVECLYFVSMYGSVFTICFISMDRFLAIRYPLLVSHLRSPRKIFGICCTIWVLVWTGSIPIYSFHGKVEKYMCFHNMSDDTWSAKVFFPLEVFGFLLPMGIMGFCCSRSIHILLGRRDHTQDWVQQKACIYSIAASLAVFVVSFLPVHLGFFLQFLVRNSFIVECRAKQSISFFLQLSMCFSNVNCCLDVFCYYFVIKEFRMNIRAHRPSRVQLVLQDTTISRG

inhibition, inactive:
COc1cc2nc(SCC(N)=O)n(CCC3=CCCCC3)c(=O)c2cc1OC -6.5%
CNc1nc(NCc2ccccc2)c2ccccc2n1 5.4%
Cc1ccc(NC2=C/C(=N/S(=O)(=O)c3cccs3)c3ccccc3C2=O)cc1 16%
CCCCCCSc1nc(O)c(C2OC(=O)c3c2ccc(OC)c3OC)c(=O)n1CC (stereo unspecified) 2.6%
CCN(CC)CCN(C(=O)c1ccc2c(c1)OCCO2)c1nc2cc(C)cc(C)c2s1 9.6%
CC(C)N(C(=O)CSc1nc2ccccc2n1Cc1ccccc1)C(C)C 2%
CCCCN1C(=O)/C(=C/C=C2\N(C)c3ccccc3C2(C)C)SC1=S 17.2%
CCOC(=O)/C(C#N)=C\c1cccnc1 0.9%
O=C(c1cccc(S(=O)(=O)N2CCN(c3ccccc3)CC2)c1)N1CC=C(c2ccccc2)CC1 4.3%
COC(=O)C1=C(C)N(Cc2ccccc2)C(=NCc2cc(OC)c(OC)c(OC)c2)N[C@H]1c1cccc(F)c1 8.9%
COc1cccc(-n2c(=O)c3sccc3n(CC(=O)NC3CCCCC3)c2=O)c1 -10.7%
C1CCC(C23CC4CC(CC(C4)C2)C3)NC1 (stereo unspecified) -4.6%
O=C(Nc1nc(-c2ccc(F)c(F)c2)cs1)c1ccc(OCC2CCCO2)cc1 (stereo unspecified) -5.3%
COc1ccc(CCN2C(=O)c3[nH]nc(-c4ccccc4O)c3C2c2cccc(Cl)c2)cc1 (stereo unspecified) 4.8%
O=C1NCCN(Cc2ccoc2)C1CC(=O)N(CCO)Cc1ccccc1 (stereo unspecified) 1.1%
CCOc1ccc(C2(C)CC(=O)N(C)C2=O)cc1 (stereo unspecified) 5.8%
O=C(N1CCCC1)C(F)(F)Oc1ccc(F)cc1 10.6%
CCOc1ccc(CN2CCNC(=O)C2CC(=O)NCc2csc(C)n2)cc1 (stereo unspecified) -5.2%
COc1ccc(Cc2nnc(-c3ccccc3)o2)cc1 -5.3%
CCCCC1(Cc2ccc([N+](=O)[O-])cc2)C(=O)N(c2ccccc2)N(c2ccccc2)C1=O 51.2%
COC(=O)C1=CN(C(C)C)C=C(C(=O)OC)C1c1cc(Br)c(OC)c(OC)c1 0.5%
O=C1CSC(c2ccc(Cl)cc2Cl)N1c1ccccn1 (stereo unspecified) 22.4%
Cc1ccccc1C(=O)NC(=S)NCCC1=CCCCC1 1%
CCOC(=O)C(C)(C)N(Cc1cccc(C)c1)S(=O)(=O)c1cccc([N+](=O)[O-])c1 9.3%

inhibition, active:
COc1cc(/C=C2\C(=O)N(c3ccc(NC(C)=O)cc3)N=C2c2ccccc2)ccc1O 89.7%
COc1ccc(NC(C)=O)cc1NC(=O)CN1CCN(C2c3ccccc3-c3ccccc32)CC1 100%
